The text below walks through data of PubChem BioAssay (NCATS).

Results filed as inconclusive are left out. Calls of active or inactive are those of the source. Calls come from the whole dose curve; as a rule, active = well fitted curve in the direction sought with a large enough effect; inconclusive = small, poorly fitted or top-dose-only effect, or another doubt; inactive = no such curve, though single readings can be large; an effect the other way counts as inactive or inconclusive.

Test [1] is described as follows: Quantitative High-Throughput drug screen in 47 multiple myeloma cell lines against the NCATS MIPE library collection: KHM11_PLB cell viability assay (AID 1918962). Note: nearly all actives have a fitted effect of over 35% in size. Note: potency is the fitted concentration of half-maximal effect. In short, it runs like this: (§1)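 Viability readout: CellTiter-Glo luminescence following 5 min room-temperature incubation with reagent. Prior exposure: 48 h, 37C, humidified 5% CO2, 500 cells per well.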

Test [2] is described as follows: Quantitative High-Throughput drug screen in 47 multiple myeloma cell lines against the NCATS MIPE library collection: JIM3_ECACC cell viability assay (AID 1918963; note: nearly all actives have a fitted effect of over 35% in size; note: potency is the fitted concentration of half-maximal effect). In outline:
as §1

Test [3] is described as follows: Quantitative High-Throughput drug screen in 47 multiple myeloma cell lines against the NCATS MIPE library collection: INA6_PLB cell viability assay (AID 1918965; note: nearly all actives have a fitted effect of over 55% in size; note: potency is the fitted concentration of half-maximal effect). In short, it runs like this:
(§2)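 Approved and investigational drugs from MIPE 4.0 were added by pin tool to 500 cells per well. After 48 hours at 37C, ATP-based CellTiter-Glo luminescence indicated remaining viability.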

The nature of test [4]: Quantitative High-Throughput drug screen in 47 multiple myeloma cell lines against the NCATS MIPE library collection: JJN3_DSMZ cell viability assay (AID 1918966; note: nearly all actives have a fitted effect of over 50% in size; note: potency is the fitted concentration of half-maximal effect). In short, it runs like this:
(§3)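 Primary qHTS used for cherry-picking: cells at 500/well, library compounds for 48 h (37C, 5% CO2), luminescent ATP assay.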

The nature of test [5]: Quantitative High-Throughput drug screen in 47 multiple myeloma cell lines against the NCATS MIPE library collection: H1112_PLB cell viability assay (AID 1918967; note: nearly all actives have a fitted effect of over 30% in size; note: potency is the fitted concentration of half-maximal effect). In outline:
as §3

A short description of test [6]: Quantitative High-Throughput drug screen in 47 multiple myeloma cell lines against the NCATS MIPE library collection: Karpas25_ECACC cell viability assay (AID 1918968; note: nearly all actives have a fitted effect of over 35% in size; note: potency is the fitted concentration of half-maximal effect). In outline:
as §3

The nature of test [7]: Quantitative High-Throughput drug screen in 47 multiple myeloma cell lines against the NCATS MIPE library collection: KMS12BM_JCRB cell viability assay (AID 1918971). Note: nearly all actives have a fitted effect of over 35% in size. Note: potency is the fitted concentration of half-maximal effect. In short, it runs like this: (§4)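 Steps: seed 500 cells per well; pin-transfer MIPE 4.0 library; incubate 48 h at 37C, 5% CO2, humidified; add CellTiter-Glo, 5 min room temperature; read luminescence.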
Test [8] is described as follows: Quantitative High-Throughput drug screen in 47 multiple myeloma cell lines against the NCATS MIPE library collection: MMM1_PLB cell viability assay (AID 1918976). In outline: (§5)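 MIPE 4.0 approved/investigational drugs; 500 cells/well; 48 h 37 °C humidified 5% CO2; CTG luminescence readout; DMSO = 100%, media = 0% viability.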
Test [9] can be described thus: Quantitative High-Throughput drug screen in 47 multiple myeloma cell lines against the NCATS MIPE library collection: MOLP8_DSMZ cell viability assay (AID 1918977). Note: nearly all actives have a fitted effect of over 45% in size. Note: potency is the fitted concentration of half-maximal effect. In outline: as §5
Test [10] in a line: Quantitative High-Throughput drug screen in 47 multiple myeloma cell lines against the NCATS MIPE library collection: NCIH929_DSMZ cell viability assay (AID 1918978). Note: nearly all actives have a fitted effect of over 35% in size. Note: potency is the fitted concentration of half-maximal effect. In short, it runs like this: as §5
Test [11] is described as follows: Quantitative High-Throughput drug screen in 47 multiple myeloma cell lines against the NCATS MIPE library collection: MM1S_ATCC cell viability assay (AID 1918980). Note: nearly all actives have a fitted effect of over 45% in size. Note: potency is the fitted concentration of half-maximal effect. In outline: as §5
Test [12] can be described thus: Quantitative High-Throughput drug screen in 47 multiple myeloma cell lines against the NCATS MIPE library collection: MM1R_ATCC cell viability assay (AID 1918981). Note: nearly all actives have a fitted effect of over 35% in size. Note: potency is the fitted concentration of half-maximal effect. In outline: as §5
Test [13] in a line: Quantitative High-Throughput drug screen in 47 multiple myeloma cell lines against the NCATS MIPE library collection: KMS27_JCRB cell viability assay (AID 1918970). Note: nearly all actives have a fitted effect of over 30% in size. Note: potency is the fitted concentration of half-maximal effect. Particulars: KMS27 myeloma cells, CellTiter-Glo ATP viability, 48 h; viability (% of DMSO): at 45.8 µM (top of the series). In short, it runs like this: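 CellTiter-Glo luminescence after 48 h drug exposure at 37 °C; 500 cells/well, 1536-well format, pin-tool compound addition; DMSO = 100%, media-only = 0% viability.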

Test [14] is described as follows: Quantitative High-Throughput drug screen in 47 multiple myeloma cell lines against the NCATS MIPE library collection: KMS12PE_JCRB cell viability assay (AID 1918972). Note: nearly all actives have a fitted effect of over 30% in size. Note: potency is the fitted concentration of half-maximal effect. In short, it runs like this:
as §2

The nature of test [15]: Quantitative High-Throughput drug screen in 47 multiple myeloma cell lines against the NCATS MIPE library collection: KMS20_JCRB cell viability assay (AID 1918973). Note: nearly all actives have a fitted effect of over 45% in size. Note: potency is the fitted concentration of half-maximal effect. In outline:
as §3

Test [16] can be described thus: Quantitative High-Throughput drug screen in 47 multiple myeloma cell lines against the NCATS MIPE library collection: KMS26_JCRB cell viability assay (AID 1918975). Note: nearly all actives have a fitted effect of over 45% in size. Note: potency is the fitted concentration of half-maximal effect. In short, it runs like this:
as §4

A short description of test [17]: Quantitative High-Throughput drug screen in 47 multiple myeloma cell lines against the NCATS MIPE library collection: OCIMY1_PLB cell viability assay (AID 1918979). Note: nearly all actives have a fitted effect of over 35% in size. Note: potency is the fitted concentration of half-maximal effect. In short, it runs like this: as §5
Test [18] is described as follows: Quantitative High-Throughput drug screen in 47 multiple myeloma cell lines against the NCATS MIPE library collection: JIM1_ECACC cell viability assay (AID 1918964; note: potency is the fitted concentration of half-maximal effect). In outline: as §3
Test [19] is described as follows: Quantitative High-Throughput drug screen in 47 multiple myeloma cell lines against the NCATS MIPE library collection: KMS21BM_JCRB cell viability assay (AID 1918974). The conditions noted are these: ATP luminescence, 48 h; viability: at 45.8 µM (top of the series). In short, it runs like this:
as §3

As for `O=c1c(O)c(-c2ccc(O)c(O)c2)oc2cc(O)ccc12`, the Potency in test [1] was 13.2 µM (active); in test [2] it was 13.2 µM (active); in [3], 7.43 µM (active); in test [4], 20.9 µM (active); in test [5], 26.4 µM (active); in [6], 8.33 µM (active). Besides, the Potency in test [7] is 26.4 µM (active); in test [8] it was 26.4 µM (active); in test [9], 18.7 µM (active); in test [10], 18.7 µM (active); in [11], 23.5 µM (active); in [12], 23.5 µM (active).
As for `COc1cc([C@@H]2c3cc4c(cc3[C@H](O)[C@H]3COC(=O)[C@@H]23)OCO4)cc(OC)c1OC`, the Potency was 0.105 µM (active) in test [1]; 0.118 µM (active) in test [2]; 0.148 µM (active) in test [3]; 0.526 µM (active) in test [4]; 0.526 µM (active) in test [5]; 0.187 µM (active) in [6]. For the same compound, the Potency was 0.0526 µM (active) in test [13]; 0.148 µM (active) in test [7]; 0.118 µM (active) in test [14]; 1.32 µM (active) in [15]; 0.372 µM (active) in test [16]; 0.469 µM (active) in [8]. Moreover, the Potency was 0.469 µM (active) in test [9], 0.59 µM (active) in test [10], 0.833 µM (active) in test [11] and 0.526 µM (active) in test [12].
In the case of `OCC(O)C(O)C(O)CO` (configuration not stated), the Potency entry in [1], in test [2], in test [3], in test [5], in test [6] and in test [13] was “inactive” in each case. Moreover, the Potency entry in [14], in test [16], in [10], in [17] and in [12] was “inactive” throughout. Also, the Potency in [4] was 2.96 µM (active).
`CCOC(=O)N1CCN([N+]([O-])=NOc2ccc([N+](=O)[O-])cc2[N+](=O)[O-])CC1`: the Potency in [1] was 1.48 µM (active); in test [2] it was 2.64 µM (active); in test [3], 2.96 µM (active); in test [4], 2.64 µM (active); in test [5], 1.18 µM (active); in [6], 0.469 µM (active). Moreover, the Potency was 4.18 µM (active) in test [13]; 1.48 µM (active) in [7]; 8.33 µM (active) in test [14]; 1.18 µM (active) in [15]; 0.833 µM (active) in test [16]; 3.72 µM (active) in [8]. Further, the Potency in [9] was 2.35 µM (active); in [10], 1.32 µM (active); in test [17], 7.43 µM (active); in test [11], 1.87 µM (active); in [12], 1.18 µM (active).
As for `O=C1c2cccc(O)c2C(=O)c2c(O)cc(CO)cc21`, the Potency entry in test [1], in test [2], in test [18], in test [5], in test [13] and in test [14] was “inactive” in each case. The Potency entry in test [15], in test [16], in [10], in [17], in test [11] and in test [12] was “inactive” in each case.
Take `COC(=O)[C@H](CCCN=C(N)N)NS(=O)(=O)c1ccc(C)cc1`: the Potency entry in test [1], in test [18], in test [13], in [7], in [14] and in test [15] was “inactive” in each case. The Potency result in test [19], in [16], in [10], in test [17], in test [11] and in test [12] was “inactive” in each case.
Consider `CC(Cc1ccc(O)c(O)c1)(NN)C(=O)O` (configuration not stated), for which the Potency entry in test [1], in test [18], in [3], in test [5], in test [13] and in [14] was “inactive” throughout. For the same compound, the Potency entry in test [10] is “inactive”. The Potency in [4] is 23.5 µM (active); in [7] it was 26.4 µM (active); in [8] it was 11.8 µM (active).
`O=C(O)CCCCC(CCSCc1ccccc1)SCc1ccccc1` (configuration not stated): the Potency result in test [1], in test [2], in test [7], in [16], in [9] and in test [10] was “inactive” throughout. The Potency result in test [17] and in [12] was “inactive” in each case. Besides, the Potency in test [13] is 13.2 µM (active); in [14], 16.6 µM (active).
With `O=C1NC(=O)[C@@H](c2cn3c4c(cccc24)CCC3)[C@H]1c1c[nH]c2ccccc12`, the Potency in test [2] was 0.118 µM (active); in test [18] it was 0.0469 µM (active); in [3], 0.209 µM (active); in test [4], 16.6 µM (active); in [6] it was 0.833 µM (active); in [13] it was 0.0833 µM (active). The Potency in [14] was 0.148 µM (active); in test [15], 0.105 µM (active); in test [16] it was 16.6 µM (active); in test [10], 11.8 µM (active); in test [11], 18.7 µM (active); in test [12], 14.8 µM (active).
Take `O=C(O)[C@H](CC(=O)N1C[C@@H]2CCCC[C@H]2C1)Cc1ccccc1`: the Potency entry in test [1], in test [2], in test [4], in test [5], in test [15] and in [16] was “inactive” in each case. The Potency entry in test [10] was “inactive”.
Regarding `CC(=O)O[C@H]1C[C@@H]2CC[C@H]3[C@H]4C[C@H]([N+]5(C)CCCCC5)[C@@H](OC(C)=O)[C@@]4(C)CC[C@@H]3[C@@]2(C)C[C@H]1[N+]1(C)CCCCC1`, the Potency entry in test [2], in test [18], in [3], in [6], in test [13] and in test [7] was “inactive” in each case. Besides, the Potency result in test [14], in test [15], in test [9], in [10], in test [17] and in test [12] was “inactive” in each case. In [11], the Potency was 2.09 µM (active).
For the compound `COc1cc(N2CCC(C(N)=O)CC2)ccc1Nc1nc(N)c(Cl)c(Nc2ccccc2S(=O)(=O)C(C)C)n1`, the Potency in [2] was 0.166 µM (active); in [18] it was 0.0469 µM (active); in test [3], 7.43 µM (active); in [4], 0.105 µM (active); in test [5], 0.148 µM (active); in test [6], 0.235 µM (active). Moreover, the Potency in [13] is 0.264 µM (active); in [7], 2.64 µM (active); in [15], 0.001 µM (active); in test [16] it was 1.87 µM (active); in test [8], 0.209 µM (active); in test [10], 0.0935 µM (active). The Potency is 0.743 µM (active) in test [11] and 1.18 µM (active) in test [12].
`Cc1coc2c1C(=O)C(=O)c1c-2ccc2c(C)cccc12`: the Potency entry in [1] and in [18] was “inactive” in each case. Further, the Potency in [3] is 13.2 µM (active); in test [4], 18.7 µM (active); in [6], 2.96 µM (active); in [7], 13.2 µM (active); in [16], 6.62 µM (active); in test [8] it was 20.9 µM (active). Besides, the Potency in [9] was 9.35 µM (active); in test [12], 20.9 µM (active).
